Assay results taken from patent publication US20060069055, “Delivery of polynucleotides” (published 2006).

biological target: NF-kB p65/p50 heterodimer (Homo sapiens, UniProt Q04206;P19838 Q04206:1-551,P19838:1-433); assay: EMSA; Table 3 gives 58 for PO; conditions: protein: extract; tags: nuclear extract of LPS-stimulated THP-1 cells; dsDNA, one strand shown
Description: The EMSA assay was employed to characterize oligonucleotide decoys for the NF-κB transcription factor. […] Using the above modified oligonucleotides to compete for binding for the above-mentioned NF-κB family members, it was possible to compare the binding affinity of these oligonucleotides against the high affinity radiolabeled probe and each other. This assay has also enabled the design of a decoy which selectively binds particular members of the NF-κB family. By using increasing concentrations of various oligonucleotides, it was observed that, by deleting or changing targeted residues in the binding site, it was possible to specifically decrease the binding of the decoy molecule to p50/p50 homodimers, while retaining the affinity for p65/p50 and cRel/p50 heterodimers.
The NF-κB gel shift assays (EMSA) were performed as follows. A double-stranded oligonucleotide containing a consensus NF-κB binding site (5′ […].GGC 3′) (SEQ ID NO: 26) was end-labeled with γ³²P-ATP using T4 Polynucleotide Kinase (Promega). […] The dried gels were imaged and quantitated using a Typhoon 8600 Phosphorlmager (Amersham) and ImageQuant software. […]

NF-kB p65/p50 heterodimer, sequence (Q04206 whole entry, chain 1 of 2): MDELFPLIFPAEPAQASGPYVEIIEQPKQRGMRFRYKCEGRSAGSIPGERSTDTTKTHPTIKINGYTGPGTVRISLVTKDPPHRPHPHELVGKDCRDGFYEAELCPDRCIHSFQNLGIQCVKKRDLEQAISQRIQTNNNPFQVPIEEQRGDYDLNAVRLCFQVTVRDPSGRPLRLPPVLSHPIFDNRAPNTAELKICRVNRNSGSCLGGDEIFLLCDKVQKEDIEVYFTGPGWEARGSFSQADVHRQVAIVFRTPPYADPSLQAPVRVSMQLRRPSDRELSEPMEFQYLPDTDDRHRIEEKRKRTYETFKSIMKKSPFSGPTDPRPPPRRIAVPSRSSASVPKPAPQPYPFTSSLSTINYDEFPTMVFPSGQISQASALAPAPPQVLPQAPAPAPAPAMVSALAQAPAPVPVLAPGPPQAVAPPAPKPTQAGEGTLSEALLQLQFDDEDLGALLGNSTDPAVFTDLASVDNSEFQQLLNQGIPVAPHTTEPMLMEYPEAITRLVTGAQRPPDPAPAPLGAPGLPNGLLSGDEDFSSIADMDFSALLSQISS
NF-kB p65/p50 heterodimer, sequence (P19838 1-433, chain 2 of 2): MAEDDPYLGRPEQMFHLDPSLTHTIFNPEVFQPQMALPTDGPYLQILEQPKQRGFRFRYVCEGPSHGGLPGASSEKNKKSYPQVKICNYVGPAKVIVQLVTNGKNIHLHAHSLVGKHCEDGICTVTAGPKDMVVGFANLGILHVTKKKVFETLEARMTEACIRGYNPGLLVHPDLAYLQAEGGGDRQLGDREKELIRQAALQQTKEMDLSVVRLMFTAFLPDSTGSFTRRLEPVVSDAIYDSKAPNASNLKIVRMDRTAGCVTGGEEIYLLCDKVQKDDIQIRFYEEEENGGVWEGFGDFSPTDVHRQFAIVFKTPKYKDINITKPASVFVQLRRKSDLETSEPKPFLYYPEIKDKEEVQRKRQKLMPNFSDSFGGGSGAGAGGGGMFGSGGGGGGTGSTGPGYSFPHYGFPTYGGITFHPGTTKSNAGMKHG

| Sequence | IC50 |
| --- | --- |
| AGTTGAGGACTTTCCAGGC | 62.4 fold molar excess |
